aGlu spleen mod = inhibits or activates alpha-glucosidase in human spleen homogenate; P10253; human spleen homogenate, 4-MU-alpha-glucoside fluorescence; Potency, µM (doses to about 79.9 µM), usual class: inhibitors; 0.006% of 240,000 active; AID 2112
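Enzyme source: human spleen homogenate, 1 ug/well. Buffer 50 mM citric acid/K phosphate pH 5.0, 0.01% Tween-20. 4-MU-alpha-glucoside 1 mM; 37 C x 40 min; NaOH/glycine stop; fluorescence.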
N370S GC mod = N370S glucocerebrosidase modulation, Gaucher chaperone candidate; P04062; N370S GC spleen homogenate, 4MU-glucoside fluorescence; Potency, µM (top dose mostly 59.4 µM), actives largely listed as inhibitors; 0.092% of 330,000 active
GLA inh pH 4.5 = alpha-galactosidase A (human) inhibition, pH 4.5; P06280; purified enzyme, 4-MU-alpha-Gal fluorescence, pH 4.5; activity change, negative = inhibition, % at 105 µM; 230,000 tested, under 10 active; AID 1467
GAA glycogen mod = GAA glycogen-cleavage inhibition or activation. P10253. 0.38% of 300,000 active. Potency, µM (series often up to 76.4 µM), hits mostly inhibitors. AID 2100. recombinant GAA, glycogen substrate, Amplex Red glucose oxidase fluorescence;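 note: the screen sought inhibitors and activators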
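Recombinant human enzyme (4 nM); glycogen substrate; 37 C, 40 min, pH 5.0. Readout: coupled glucose oxidase/Amplex Red fluorescence.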
GAA inh = inhibitors of human lysosomal alpha-glucosidase | P10253 | purified human GAA, 4-MU-alpha-glucoside fluorescence | Potency, µM (series often up to 76.9 µM), usual class: inhibitors | 0.005% of 200,000 active | AID 1466
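Activity normalized between no-enzyme (basal) and enzyme-only wells. Conditions: 4 nM human enzyme, 400 uM fluorogenic substrate, citrate/phosphate pH 5.0 with Tween-20, 20 min room temperature, compounds up to 77 uM.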
aGal spleen mod = inhibits or activates alpha-galactosidase in human spleen homogenate. human spleen homogenate, 4MU-alpha-Gal fluorescence, 40 min. Potency, µM (doses to about 80 µM), most hits filed as inhibitors. 0.008% of 240,000 active. AID 2107
Target sequence (P06280 32-429 limits assumed): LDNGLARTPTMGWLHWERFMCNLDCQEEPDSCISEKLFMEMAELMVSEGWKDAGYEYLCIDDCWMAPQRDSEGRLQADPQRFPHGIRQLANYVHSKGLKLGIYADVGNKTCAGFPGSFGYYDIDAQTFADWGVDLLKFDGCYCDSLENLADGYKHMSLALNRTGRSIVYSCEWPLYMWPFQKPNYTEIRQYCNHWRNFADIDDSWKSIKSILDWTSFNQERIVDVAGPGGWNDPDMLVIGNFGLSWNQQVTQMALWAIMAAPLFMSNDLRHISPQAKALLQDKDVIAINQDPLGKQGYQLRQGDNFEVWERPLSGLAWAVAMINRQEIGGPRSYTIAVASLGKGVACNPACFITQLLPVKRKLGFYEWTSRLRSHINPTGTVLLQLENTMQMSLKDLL
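Spleen homogenate 1 ug + cpd (titration) + 4-MU-alpha-D-galactopyranoside 1 mM; 37C 40 min; 50 mM citrate/phosphate pH 5.0, 0.01% Tween-20; stop pH 10; fluorescence 365/440; AC50 via Hill.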
Hits are given with their value; - = inactive; ? = inconclusive; . = no result given; ! = a repeat was not active; [ ] = remark or other dose. Most compounds without a hit are left out; they make up all but 0.41% or so of the library. Calls come from the whole dose curve; as a rule, active = well fitted curve in the direction sought with a large enough effect; inconclusive = small, poorly fitted or top-dose-only effect, or another doubt; inactive = no such curve, though single readings can be large; an effect the other way counts as inactive or inconclusive.

SMILES	aGlu spleen mod	N370S GC mod	GLA inh pH 4.5	GAA glycogen mod	GAA inh	aGal spleen mod
CCOc1ccc(N(CC(=O)NCc2ccc(OC)cc2)S(=O)(=O)c2c(C)[nH]c(=O)[nH]c2=O)cc1	.	11µM	.	-	.	.
O=C(CN1CCN(c2ccc(O)cc2)CC1)Nc1cc([N+](=O)[O-])ccc1Cl	-	-	-	11.2µM	-	-
COc1cc(C2OC(=O)c3c2ccc(OC)c3OC)ccc1O (configuration not stated)	.	-	.	.	.	.
CCOc1ccc(N(CC(=O)NCc2ccccc2Cl)S(=O)(=O)c2c(C)[nH]c(=O)[nH]c2=O)cc1	.	4µM	.	-	.	.
CCCC[C@H](NC(=O)[C@@H]1CCCN1C(=O)[C@H]1CCCN1C(=O)[C@H](Cc1ccccc1)NC(=O)[C@@H](Cc1c[nH]c2ccccc12)NC(=O)[C@H](C)NC(=O)[C@H](CCCN=C(N)N)NC(=O)OC(C)(C)C)C(N)=O	-	2.8µM	.	.	.	-
c1ccc(CCn2nnnc2C(c2cccnc2)N2CCN(c3ccccc3)CC2)cc1 (configuration not stated)	-	-	-	-	-	-
CC(C)C[C@H](NC(=O)[C@H](CC(C)C)NC(=O)[C@@H](Cc1c[nH]c2ccccc12)NC(=O)[C@H](Cc1ccccc1)NC(=O)[C@@H](Cc1c[nH]c2ccccc12)NC(=O)[C@H](CCC(N)=O)NC(=O)[C@H](CCC(N)=O)NC(=O)[C@@H]1CCCN1C(=O)[C@H](CCCCN)NC(=O)[C@@H]1CCCN1C(=O)[C@H](N)CCCN=C(N)N)C(N)=O	-	-	.	.	.	-
Oc1ccc(/C=N/NC(=S)N/N=C/c2ccc(O)cc2)cc1	-	-	-	3.5µM	-	-
C=CCn1c2ccccc2c2nnc(SCC(N)=O)nc21	.	-	.	-	.	.
NC(=O)[C@@H]1CCCN1C(=O)C(Cc1cnc[nH]1)NC(=O)C1CCC(=O)N1 (some centres not stated)	-	-	.	.	.	-
Cc1cc(C)c2ccc3c(C)c(C)nc3c2[nH]1	.	7.08µM	-	-	?	-
COCCCNC(=S)NCCc1ccc(F)cc1	-	-	-	-	-	-
COC(=O)CNC(=O)C1CCN(S(=O)(=O)c2cccc3nsnc23)CC1	.	-	.	11µM!	.	.
COc1ccc2c(c1O)-c1ccccc1CCN(C)C2	-	-	-	-	.	-
Cc1ccccc1-c1nccc(Nc2ccc(F)cc2)n1	-	20µM	.	.	.	-
CC(=O)C1=C(c2ccccc2)NC(=O)NC1c1ccc(O)c(O)c1 (configuration not stated)	-	-	-	?	-	-
O=C1OC(N2C(=O)CC[C@H]2C(=O)Nc2ccc(F)c(F)c2)c2ccccc21 (some centres not stated)	.	-	.	-	.	.
COc1cc(-c2cc(=O)c3c(O)c(OC)c(OC)c(O)c3o2)ccc1O	-	-	-	22.4µM	.	-
Cn1c(CNc2ccccc2O)nc2ccccc21	-	-	-	14µM	-[15.4 µM]	-
O=c1[nH]cc(O)c(=O)[nH]1	-	-	-	5.01µM	-	-
N=c1c2c(-c3ccccc3)c(-c3ccccc3)n(Cc3ccco3)c2ncn1CCCN1CCOCC1	-	-	-	-	-	-
CCCCOc1ccc(Cn2c(=O)sc3ccccc32)cc1OC	.	.	.	-	.	.
Cc1cc(NC(=O)CN2CCN(c3ccc(O)cc3)CC2)no1	-	-	-	8.91µM	-	-
CCCCc1ccc(-n2nc3ccc(NC(=O)c4cc5ccccc5o4)cc3n2)cc1	.	.	.	-	.	.
O=C(CN1CCN(c2ccc(O)cc2)CC1)NC(=O)NCc1ccco1	-	-	-	3.16µM	-	-
SMILES	aGlu spleen mod	N370S GC mod	GLA inh pH 4.5	GAA glycogen mod	GAA inh	aGal spleen mod
O=C(C1=C[C@@H](c2ccc(C(F)(F)F)cc2)C[C@@H](OCc2ccc(CO)cc2)O1)N1CCN(Cc2ccc3c(c2)OCO3)CC1	-	10µM	-	-	.	-
Cc1cc(NC(=O)CN2CCN(S(=O)(=O)c3ccc(Cl)cc3)CC2)no1	-	-	-	-	-	-
CCC1CC=CC2C1C(=O)N(Cc1ccccc1)C2c1ccc2ccccc2c1 (configuration not stated)	-	-	.	.	.	-
CN(C)c1c(N)c(=O)oc2ccccc12	-	-	-	?	-	-
CCOC(=O)c1c(N)sc2c1CCC(C)C2 (configuration not stated)	-	-[2.35 µM]	-	?	-	-
CC(=O)N1CCN(c2ccc(NCc3ccc(C)cc3)cc2)CC1	-	-	-	19.8µM	-	-
CCOc1cc2c3c(c1)C1(Nc4ccccc4S1)C(=O)N3C(C)(C)CC2C (configuration not stated)	-	-	-	35.5µM	-	-
CC(=O)OCC(NC(=O)C(COCc1ccccc1)NC(=O)OC(C)(C)C)C1OC(n2ccc(=O)[nH]c2=O)C(OC(C)=O)C1OC(C)=O (configuration not stated)	-	-	.	.	.	-
CCc1nn(CC(=O)Nc2ccc(C)c(F)c2)c(=O)c2cc3cc(C)ccc3n12	.	.	.	-	.	.
CCOC(=O)c1c(C)n(-c2ccc(OC)cc2)c2ccc(O)c(CN(C)C)c12	-	-	-	-	.	-
COc1ccc(NCc2ccc([N+](=O)[O-])s2)c(OC)c1	-	-	-	9.92µM	-	-
Oc1ccc(Br)cc1/C=N/n1c(-c2ccccc2)n[nH]c1=S	.	-	.	.	.	.
Cc1ccc(O)c(Sc2cc(C)ccc2O)c1	-	-	-	28µM	-	-
Cc1cccc(C)c1N1C(=O)CC(N(O)c2ccccc2)C1=O (configuration not stated)	-	-	-	31.6µM	-	-
Cc1ccc(C(=O)NNc2nc3ccccc3nc2C(F)(F)F)cc1	-	-	-	16µM	-	-
Fc1ccccc1NC(=S)NNc1ncc(C(F)(F)F)cc1Cl	-	-	-	28.2µM	-	-
Cc1cc(O)c(C(C)C)cc1NS(=O)(=O)c1ccccc1	-	-	-	9.9µM	-	-
COc1cc(C2Nc3ccc4ncccc4c3C3=C2C(=O)CCC3)cc(OC)c1O (configuration not stated)	-	-	-	44.7µM	-	-
Cn1ncc(N)c1C(=O)Nc1cccc(C(F)(F)F)c1	-	-	-	-	-	-
CCOC(=O)c1c(N)sc2c1CCCC2	-	-	-	35µM	-	-
O=C(Cn1c(=O)n(Cc2ccccc2)c(=O)c2sc3ccccc3c21)Nc1ccccc1	.	.	.	7.9µM	.	.
Nc1c(N)c2ccccc2oc1=O	-	-	-	7.1µM	-	-
O=C(NNc1cccc(Cl)n1)c1c(F)cccc1F	.	-	-	?	-	-
CNc1nc(Cl)nc2c1ncn2CC(COC(=O)C(C)(C)C)COC(=O)C(C)(C)C	-	-	.	.	.	-
Cc1ccc(-c2csc(=Nc3ccccc3)n2Cc2ccc3c(c2)OCO3)cc1	.	.	.	-	.	.
O=C(NNc1c2ccccc2nc2ccccc12)c1ccccc1O	-	-	-	-	-	-
Cc1cc(NS(=O)(=O)c2ccccc2)cc(Cl)c1O	-	-[2.35 µM]	-	20µM	-	-
CCOc1ccc(Nc2nc(Cc3nnc(SCC(=O)NC4CCCCC4)n3C)cs2)cc1	-	-	-	?	-	-
